# Shown is part of a subset that was picked to be rich in hits.
# Dicer processing: blocks human Dicer maturation of pre-miR-21 | hit rate 6% among 47,000 | Q9UPY3 | cat-ELCCA pre-miR-21 Dicer processing, chemiluminescence; hits give high values | z-score at 25 µM; in the data active means z-score above about 3, passing the limit was not always enough;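 further: plate controls were vehicle for no effect and no enzyme for full effect; higher signal means more uncleaved substrate so more Dicer inhibition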
# Target sequence (Q9UPY3 whole entry, looked up): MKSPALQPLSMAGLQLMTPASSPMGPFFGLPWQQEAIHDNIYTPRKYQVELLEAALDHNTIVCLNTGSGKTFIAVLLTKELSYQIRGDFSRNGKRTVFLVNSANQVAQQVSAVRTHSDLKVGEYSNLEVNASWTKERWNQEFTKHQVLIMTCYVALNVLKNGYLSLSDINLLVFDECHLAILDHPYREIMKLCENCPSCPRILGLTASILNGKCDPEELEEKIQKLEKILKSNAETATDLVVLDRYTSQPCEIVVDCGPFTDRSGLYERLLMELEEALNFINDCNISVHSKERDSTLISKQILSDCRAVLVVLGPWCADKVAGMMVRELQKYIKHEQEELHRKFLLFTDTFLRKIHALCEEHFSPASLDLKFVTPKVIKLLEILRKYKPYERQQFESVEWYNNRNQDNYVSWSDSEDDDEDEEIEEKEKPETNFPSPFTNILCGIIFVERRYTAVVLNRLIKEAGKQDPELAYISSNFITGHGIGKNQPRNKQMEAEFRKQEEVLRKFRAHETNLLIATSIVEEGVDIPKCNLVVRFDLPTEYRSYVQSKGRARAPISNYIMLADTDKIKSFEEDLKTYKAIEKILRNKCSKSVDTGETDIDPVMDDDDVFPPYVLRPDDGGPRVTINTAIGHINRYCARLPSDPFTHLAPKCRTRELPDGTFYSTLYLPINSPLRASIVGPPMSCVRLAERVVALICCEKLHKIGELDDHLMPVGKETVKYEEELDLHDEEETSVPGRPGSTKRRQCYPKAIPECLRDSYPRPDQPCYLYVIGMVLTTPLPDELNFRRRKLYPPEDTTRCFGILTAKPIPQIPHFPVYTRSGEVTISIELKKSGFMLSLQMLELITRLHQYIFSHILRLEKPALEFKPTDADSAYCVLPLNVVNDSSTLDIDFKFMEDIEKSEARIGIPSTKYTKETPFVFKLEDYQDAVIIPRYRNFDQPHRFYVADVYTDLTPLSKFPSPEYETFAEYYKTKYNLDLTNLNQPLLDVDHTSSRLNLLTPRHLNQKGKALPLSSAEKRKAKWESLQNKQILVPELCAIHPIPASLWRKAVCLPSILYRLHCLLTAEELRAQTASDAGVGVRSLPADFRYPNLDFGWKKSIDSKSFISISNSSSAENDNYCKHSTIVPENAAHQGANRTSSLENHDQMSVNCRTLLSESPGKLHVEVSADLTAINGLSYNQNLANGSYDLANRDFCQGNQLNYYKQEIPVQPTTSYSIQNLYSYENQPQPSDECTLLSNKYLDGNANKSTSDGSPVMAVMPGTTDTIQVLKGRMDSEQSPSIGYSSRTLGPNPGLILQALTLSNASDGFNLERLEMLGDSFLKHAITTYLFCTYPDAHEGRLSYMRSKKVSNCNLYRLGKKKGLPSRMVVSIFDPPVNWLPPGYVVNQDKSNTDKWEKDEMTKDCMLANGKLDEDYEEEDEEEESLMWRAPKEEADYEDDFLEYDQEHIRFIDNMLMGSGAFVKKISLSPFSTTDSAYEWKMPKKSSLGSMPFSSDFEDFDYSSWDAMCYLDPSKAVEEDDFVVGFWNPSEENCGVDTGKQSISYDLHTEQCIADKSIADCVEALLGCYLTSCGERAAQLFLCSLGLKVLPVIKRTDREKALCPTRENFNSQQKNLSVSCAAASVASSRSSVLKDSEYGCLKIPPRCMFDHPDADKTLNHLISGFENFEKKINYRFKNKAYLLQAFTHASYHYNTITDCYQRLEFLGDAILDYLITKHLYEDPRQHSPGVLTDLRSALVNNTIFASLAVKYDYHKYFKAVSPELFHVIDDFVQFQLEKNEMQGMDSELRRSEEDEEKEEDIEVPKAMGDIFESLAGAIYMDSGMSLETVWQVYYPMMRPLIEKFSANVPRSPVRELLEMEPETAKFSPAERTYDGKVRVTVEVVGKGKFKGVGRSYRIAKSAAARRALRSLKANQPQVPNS
# * hit, by the source's call.
SMILES,Dicer processing
O=[N+]([O-])c1cccnc1Oc1ccc(Oc2ncccc2[N+](=O)[O-])c(-c2ccccc2)c1,-1.2
COC(=O)c1ccc(COCOCc2ccc(C(=O)OC)o2)o1,0.87
CCCCOC(=O)C(C)Oc1ccc2c(=O)c(-c3ccccc3)coc2c1 (configuration not stated),1.2
Cc1cc(C)c(S(=O)(=O)Nc2ccc3c4c(cc(=O)n3C)-c3ccccc3C(=O)c24)cc1C,0.7
CC(C)C1C(=O)CC(c2ccccc2)NC1c1ccccc1 (configuration not stated),0.45
O=C1Sc2ccc(S(=O)(=O)Nc3ccc4oc(=O)sc4c3)c3cccc1c23,11*
COc1ccc(Br)cc1CN1CCN(Cc2ccc(SC)cc2)CC1,-0.04
O=C(Nc1ccccc1)Nc1ccc2ncccc2c1,-0.97
O=C(Nc1cccc2[nH]ccc12)C1CCCCC1,2.6
CSc1nnc2c(n1)OC(c1ccc(C(=O)O)cc1)Nc1ccc(Br)cc1-2 (configuration not stated),0.21
CS(=O)(=O)c1sc(Br)c2c1C(=O)CCC2,4.4*
CNC(=O)NC(=O)CSc1nc(-c2ccc(Cl)cc2)cn1-c1ccccc1,-0.33
COC(=O)CC1=NN(c2nc3ccccc3[nH]2)C(=O)C1,5.3*
COC(=O)c1ccc(COc2ccc3oc(C)c(C(=O)OC)c3c2)cc1,0.12
Cc1cccn2cc(-c3ccc(F)cc3)cc12,4.4*
CC(C)Cc1ccc(C(C)C(=O)O/N=C(\N)c2ccc(C(F)(F)F)cc2)cc1 (configuration not stated),3.2*
Brc1ccc2c(c1)C1CC(c3ccccc3)=NN1C(c1cccnc1)O2 (configuration not stated),1
COc1ccc(C2CC(=O)C3=C(C2)Nc2ccccc2NC3c2ccccc2OC(C)C)cc1OC (configuration not stated),0
O=C(CC1(O)C(=O)Nc2ccc(Cl)cc21)c1cccc2ccccc12 (configuration not stated),0.59
CCCc1nn(C)cc1C(=O)NCC(=O)OCC,4.8*
O=C(Nc1nccs1)c1cc2ccccc2c(=O)o1,-1.1
N#C/C(=C\Nc1cc(C(F)(F)F)cc(C(F)(F)F)c1)S(=O)(=O)c1ccc(Cl)cc1,-2.8
COc1ccc(Nc2cc(C)nc3ccc(OC)cc23)cc1,2.8
CC(C)N(Cc1ccccc1)C(=O)c1ccccc1C(=O)O,-1.1
Cc1c2cnn(C)c(=O)c2c(C)n1-c1ccccc1,0.57
SMILES,Dicer processing
Cc1c(-c2ccnn2S(C)(=O)=O)sc2ccccc12,0.93
COC(=O)CCCCCCCC(=O)Nc1cc(C)on1,-0.52
S=C(N/N=C/c1cccnc1)NC1CC2CC1C1C=CCC21 (configuration not stated),0.65
CC(C)Nc1nc(NC(C)C)nc(Oc2ccc(=O)[nH]n2)n1,-0.82
COc1ccc(NC(=O)/C=C/c2ccc(Cl)cc2)cc1,-0.89
Cc1ccc(C2C=C(c3ccccc3)Nc3nc(NS(=O)(=O)c4ccc(C)cc4)nn32)cc1 (configuration not stated),4*
COC(=O)c1c(NC(=O)Nc2cccc(Cl)c2)sc2c1CCCC2,3.4*
Cn1c(CNc2nc3ccccc3n2CCN2CCOCC2)nc2ccccc21,-0.51
CC12c3ccccc3C(c3ccccc31)C1C(=O)N(c3ccccc3)C(=O)C12 (configuration not stated),0.7
Cc1ccc(C2CC(C(F)(F)F)n3nc(C(=O)NC(C)C)cc3N2)cc1 (configuration not stated),-0.35
CC(=O)n1cc(-c2nsc(Nc3ccccc3)n2)c(C)n1,0.65
CCN(CC)CCn1c(-c2ccc(Br)cc2)cn2c3ccccc3nc12,0.65
CCOC(=O)c1c(NC(C)=O)sc2c(O)c(Sc3ccccc3)ccc12,4.1*
COc1ccc(C2CC(=O)C3=C(C2)NC(C)=C(C(=O)OC2CCCC2)C3c2ccc(OC)cc2)cc1 (configuration not stated),-0.2
CC(C)(C)NC(=S)N/N=C/c1ccc(O)cc1O,2.2
COc1ccccc1NS(=O)(=O)c1sc2ccc(Cl)cc2c1C,3.3*
Cc1c(C(=O)OCc2ccccc2)c2cc(NS(=O)(=O)N(C)C)ccc2n1S(=O)(=O)N(C)C,1.2
COc1ccccc1N1CCN(Cc2ccc3ccccc3c2)CC1,1.9
S=c1[nH]nc(-c2ccncc2)n1Cc1ccccc1,1.2
CC1CCc2sc3ncnc(N4CCN(CCO)CC4)c3c2C1 (configuration not stated),8.7
CCSCCOC(=O)C1=C(C)NC2=C(C(=O)CC(c3cccs3)C2)C1c1ccc(O)c(OC)c1 (configuration not stated),5.4*
O=C(Cc1ccccc1)c1ccc(Cl)cc1,-0.54
CCCCC(=O)Nc1sc2c(c1C(=O)OCC)CC(C)(C)OC2,-0.37
O=C(NCc1ccc(S(=O)(=O)Nc2ccc(N3CCCCC3)cc2)s1)c1ccc(Cl)cc1,7.2
O=C(NNc1ncccc1-n1cccc1)Nc1ccc(Cl)cc1,0.61
SMILES,Dicer processing
CC(C)(C)C(=O)Nc1nnc(-c2ccc(Br)cc2)s1,1.3
Clc1ccccc1-c1ccc(-c2nn3c(-c4ccco4)nnc3s2)o1,0.62
C#CCOC(=O)NC(=O)c1c(-c2ccc(Cl)cc2)nn(C)c1SC,-1.9
CC(C)Sc1nc(N2CCCC2)c2c(c1C#N)CC(C)(C)OC2,-0.59
COC(=O)C1=C(C(=O)OC)SC(=C2C(=S)C(C)(C)N(C(=O)C(C)C)c3cc(C)ccc32)S1,2.2
CC1CCc2c(sc3nnn(CC(=O)OC(C)C)c(=O)c23)C1 (configuration not stated),1.4
O=c1[nH]nc(-c2ccccc2)c2ccccc12,-0.94
COc1ccc(N2C(=O)C3C(c4ccccc4Cl)OC4(C(=O)c5ccccc5C4=O)C3C2=O)cc1 (configuration not stated),-0.76
CCOC(=O)C(=CNc1sc(CC)cc1C(=O)OCC)C(=O)OCC,-0.52
CCOC(=O)c1sc(SC)c(S(=O)(=O)C(C)C)c1N,-1.2
COc1ccccc1CC(=O)Nc1ccc2ccccc2n1,-0.4
C=CCOC(=O)n1c(SC)nc2ccccc21,3.1*
CCOc1ccc(N2C(=O)CC(Nc3ccc(N4CCOCC4)cc3)C2=O)cc1 (configuration not stated),-1.2
CC1=C(C(=O)OCC(C)C)C(c2cccc(F)c2)C2=C(CC(c3cccs3)CC2=O)N1 (configuration not stated),0.24
CCCc1cc(=O)[nH]c(SCc2ccc(Cl)cc2Cl)n1,-3.8
O=C(CCc1nc(-c2ccc(Cl)cc2)no1)NNC(=S)NCCc1ccccc1,-0.17
O=C(CSc1ccccc1)Nc1ncn[nH]1,-0.87
CC1=C(C(=O)OCC(C)C)C(c2ccc(F)cc2)C2=C(CC(c3ccccc3)CC2=O)N1 (configuration not stated),0.98
CCC1(CC)Cc2ccccc2C2=C(C(=O)N3CCOCC3)C(=O)C(=O)N21,4*
CC(C)(C)NC(=O)Nc1ccc2ccccc2c1,1.1
Cc1ccc(-c2nn(-c3ccccc3)cc2C2CC(c3ccccc3)=NN2S(C)(=O)=O)cc1 (configuration not stated),-1.1
CC(=O)/C(=C\Nc1cc(C)nc(C)n1)S(=O)(=O)c1ccc(Cl)cc1,-2.8
S=C1C=C(N2CCCCC2)CC(c2cccs2)S1 (configuration not stated),4.9*
CCc1ccc(CN2CCN(Cc3cccnc3)CC2)cc1,3.1*
O=C1CS(=O)(=O)C(c2cccnc2)N1Cc1ccc(F)cc1 (configuration not stated),0.87
SMILES,Dicer processing
CC(C)(CC(=O)O)CC(=O)N1CCN(c2ccccn2)CC1,4.1*
CC(NS(=O)(=O)c1ccc(N)cc1)C(=O)O (configuration not stated),-0.74
CC(C)(C)NS(=O)(=O)c1cccc2cccnc12,-0.27
Cc1ccc2oc(=O)c(CCC(=O)O)nc2c1,-1.6
COc1ccc(O)c(C2=NN3C(C2)c2cc(Br)ccc2OC3c2cccnc2)c1 (configuration not stated),3.1
COC(=O)C1=NOC2C(=O)N(c3ccc(F)cc3)C(=O)C12 (configuration not stated),1.5
Oc1ccc(O)c(Sc2nnnn2-c2ccccc2)c1,3.2*
O=C(Nc1cc(C(F)(F)F)ccc1Cl)C(=S)N1CCOCC1,-0.41
COc1ccc(CNCc2cccnc2)c(OC)c1,24
O=C(Nc1ccc(F)cc1F)c1cnccn1,2
O=C(O)c1cccc2cccc(-c3cccc4cccc(C(=O)O)c34)c12,-1.6
CCOC(=O)c1c(NC(=O)Cn2nc(C(F)(F)F)c3c2CCC3)sc2c1CCCC2,0.11
Cc1sc(N)nc1-c1ccc(CC(C)C)cc1,-1.7
CCOC(=O)c1c(C)oc2ccc(OCC(N)=O)cc12,3
COc1ccc(CN2C(=O)c3oc4ccc(C)cc4c(=O)c3C2c2ccc(O)cc2)cc1 (configuration not stated),-1.6
COC(=O)C1CCN(C(=O)C2c3ccccc3Oc3ccccc32)CC1,5*

# High-throughput results deposited in PubChem BioAssay by Center for Chemical Genomics, University of Michigan.
